Rac1 wt GTP bind: wildtype Rac1 GTP binding modulators, primary screen, biochemical, GST-Rac1 beads, flow cytometry, multiplex | actives 0.27% (n = 190,000) | AID 757, 2007 | fluorescent GTP binding; actives lie on both sides; 0 = cold GTP competed, 100 = untreated | GTP binding activity (% of control), % at 10 µM | Ras-related C3 botulinum toxin substrate 1 (Homo sapiens), P63000;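 active means GTP binding activity at least 20 points away from the 100% control level, either lower or higher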
Cdc42 wt: modulators of GTP binding to wildtype Cdc42, primary screen, biochemical, multiplex bead flow cytometry, Bodipy-GTP. Cell division control protein 42 homolog (Homo sapiens), P60953. GST-Cdc42 beads; actives lie on both sides. percent activity (GTP binding), % at 10 µM. actives 0.2% (n = 190,000);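 active means percent activity GTP binding at least 20 points away from the 100% baseline, either down as inhibitor or up as activator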;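 further: median bead fluorescence of bound Bodipy-FL-GTP at 100 nM; 0% = excess unlabeled GTP control and 100% = no compound control; below 100% means less GTP binding so inhibitor and above means activator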
Target sequence (P60953 whole entry, looked up): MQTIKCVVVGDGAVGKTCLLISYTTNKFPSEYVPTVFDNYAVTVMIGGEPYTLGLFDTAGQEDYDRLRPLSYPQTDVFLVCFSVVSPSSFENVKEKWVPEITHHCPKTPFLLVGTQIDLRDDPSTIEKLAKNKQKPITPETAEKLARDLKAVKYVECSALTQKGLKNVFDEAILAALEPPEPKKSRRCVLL
Rab7 wt modul: modulators of GTP binding to Rab7, primary screen, biochemical, wildtype, multiplex bead flow cytometry. Rab7 GTPase wild type (dog), Bodipy-FL-GTP binding. GST-Rab7 beads, fluorescent GTP binding; actives lie on both sides; untreated = 100%, excess cold GTP = 0%. GTP binding activity (percent of control), % at 10 µM. actives 0.055% (n = 190,000). AID 758, 2007;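 active means fluorescent GTP binding to Rab7 beads changed by at least 20 points from the 100% baseline, either direction, mostly lower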;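 further: median green fluorescence of bound Bodipy-FL-GTP per Rab7 bead population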
HRas wt GTP: modulators of GTP binding to HRas wildtype, primary screen, biochemical, bead-based flow cytometry, multiplex | GTPase HRas (Homo sapiens), P01112 | GST-Ras wt beads, Bodipy-FL-GTP binding; actives lie on both sides | GTP binding activity, % at 10 µM | actives 0.14% (n = 190,000);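 active means GTP binding activity at least 20% away from the 100% baseline, either lowered as inhibitor or raised as activator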;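 further: 0% = unlabeled GTP competition control and 100% = no-compound control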
Rac1 mut GTP: GTP binding modulators of activated mutant Rac1, primary screen, biochemical, bead-based flow cytometry, multiplex, fluorescent GTP. Ras-related C3 botulinum toxin substrate 1 (Homo sapiens), P63000. GST-Rac1 activated beads; actives lie on both sides; 100% means binding = to untreated wells. percent activity (GTP binding), % at 10 µM. actives 0.11% (n = 190,000). AID 764, 2007;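 active means GTP binding at least 20 percentage points away from the 100% baseline, in either direction, so actives lie on both sides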
Rab2 wt GTP: modulators of GTP binding to Rab2A wildtype, primary screen, biochemical, dog, bead-based flow cytometry, multiplex; GST-Rab2 wt beads, Bodipy-GTP binding; GTP binding activity, % at 10 µM; actives 0.19% (n = 190,000); AID 760, 2007;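 active means GTP binding activity at least 20 points away from 100%, either lowered or raised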;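 further: 0% = beads with excess unlabeled GTP and 100% = no-compound control corrected for plate trend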
* = called active by the depositor. The list is not random: actives were taken first. Their share in the collection is about 0.4%.

SMILES	Rac1 wt GTP bind	Cdc42 wt	Rab7 wt modul	HRas wt GTP	Rac1 mut GTP	Rab2 wt GTP
COc1ccc(C(=O)CC2(CC(=O)c3ccc(OC)cc3)C(=O)N(C)C(=O)N(C)C2=O)cc1	100.0	99.0	100.0	101.0	94.0	99.0
CN(C)c1ccc(/C=C/C=C2/C(=O)NC(=O)N(c3ccccc3)C2=O)cc1	70.0*	74.0*	86.0	81.0	77.0*	78.0*
CSCc1nnc2n1-c1ccc(Cl)cc1C(c1ccccc1)=NC2	98.0	97.0	94.0	96.0	97.0	99.0
Cc1nc2c(=O)n(C)c(=O)nc-2n(C)n1	106.0	77.0*	87.0	88.0	82.0	85.0
CC(C)(C)c1ccc(C(=O)C2CCCN(C3CCC3)C2)cc1 (centres undefined)	100.0	98.0	102.0	97.0	97.0	98.0
Cc1sc(-n2c(C)cc(C=C3C(=O)NC(=O)NC3=O)c2C)c(C#N)c1C	79.0*	81.0	89.0	85.0	78.0*	82.0
CN1C(=O)N(C)C(=O)C2(Cc3c(ccc4ccccc34)N(C)C2)C1=O	86.0	86.0	96.0	96.0	79.0*	91.0
Cc1cc(/C=C2\C(=O)NC(=O)N(c3ccc(Cl)cc3)C2=O)c(C)n1-c1sc2c(c1C#N)CCCC2	99.0	93.0	96.0	94.0	86.0	91.0
